For eight compounds, growth results are on record in PubChem BioAssay (NCI).

This is part of a sample that, as a whole, favours compounds with a hit. Of some 83,000 tested, about 20% had one in any assay.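 Assay: single dose, 48 h. Readout: percent growth (0 = no net growth; negative = cell death). Active: <10.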 Values without a mark were called inactive. Active and inactive are the calls of the source.

Common to all, as to test: NCI-60 one-dose screen, 48 h (100 = growth as untreated, 0 = no growth, -100 = all killed)
Common to all, as to settings: 10 µM unless noted

Experiment [1] deals with SR leukemia.
The test system of experiment [2] is RPMI-8226 leukemia.
Experiment [3] deals with OVCAR-8 ovarian.
The subject of experiment [4] is OVCAR-5 ovarian.
The subject of experiment [5] is OVCAR-4 ovarian.
Experiment [6] concerns SK-OV-3 ovarian.
The test system of experiment [7] is IGROV1 ovarian.
Experiment [8] has as its system OVCAR-3 ovarian.
The subject of experiment [9] is HS 578T breast.
Experiment [10] deals with NCI/ADR-RES ovarian.
Experiment [11] concerns T-47D breast.
Experiment [12] deals with BT-549 breast.
The test system of experiment [13] is MDA-MB-435 melanoma.
The subject of experiment [14] is SW-620 colon.
Experiment [15] relates to MCF7 breast.
The test system of experiment [16] is HCT-116 colon.
For experiment [17], the system named is HCC-2998 colon.
In experiment [18] the test system is KM12 colon.

Take `C=C(C=O)[C@@H]1CC[C@]2(C)[C@H](C(=O)C=C3[C@H]4C[C@](C)(C(=O)OC)CC[C@]4(C)CC[C@]32C)[C@@]1(C)CCC#N`: the growth in experiment [1] is -9.31% (active); in experiment [2], -16.5% (active); in [3], 13.5%; in experiment [4], -25.7% (active); in experiment [5], 20.6%; in [6] it was 102%. Further, the growth in experiment [7] is 2.58% (active); in experiment [8] it was -47.2% (active); in experiment [9], -2.47% (active); in experiment [10] it was -24.3% (active); in experiment [11], 19.3%; in [12], 13.8%. The growth was -12.2% (active) in experiment [13]; 4.74% (active) in [14]; 2.5% (active) in [15]; -56% (active) in experiment [16]; -73% (active) in experiment [17]; 3.36% (active) in experiment [18].
On to `NC(=O)c1cccc(C#CCNC[C@H]2C[C@@H](n3ccc4c(Cl)ncnc43)[C@H](O)[C@@H]2O)c1`, for which the growth in experiment [1] was 112%; in experiment [2], 110%; in [3] it was 101%; in experiment [4], 98.4%; in experiment [5] it was 111%; in [6], 105%. The growth in experiment [7] is 101%; in experiment [8] it was 113%; in [9], 101%; in [10], 106%; in experiment [11] it was 96.6%; in experiment [12], 102%. In addition, the growth was -89.6% (active) in experiment [13]; 104% in experiment [14]; 96.5% in [15]; 104% in experiment [16]; 107% in experiment [17]; 106% in experiment [18].
Consider `COc1ccc(-c2nc(C(Cl)Cl)nc3cc(-c4ccccc4)nn23)cc1`, for which the growth was 4.09% (active) in experiment [1]; 14.9% in [2]; -34.3% (active) in experiment [3]; -12.9% (active) in experiment [4]; -15.3% (active) in experiment [5]; -29.7% (active) in [6]. Moreover, the growth in experiment [7] was 2.02% (active); in experiment [8], -33.9% (active); in experiment [9], -6.94% (active); in experiment [10] it was 9.82% (active); in [11] it was 45.8%; in [12], 38.4%. Besides, the growth in [13] was -30.3% (active); in experiment [14], -23.9% (active); in [15], 29.3%; in experiment [16] it was 1.5% (active); in experiment [17], -37.8% (active); in [18], -2.28% (active).
As for `CC(Nc1c(C#N)cnc2ccc(-c3cnc(N)nc3)cc12)c1ccccc1` (centres undefined), the growth in experiment [1] was 14%; in experiment [2] it was -11% (active); in [3] it was 21.3%; in experiment [4] it was 23.5%; in experiment [5] it was 16.5%; in experiment [6], -0.597% (active). For the same compound, the growth in [7] was -16% (active); in [8] it was 15.3%; in experiment [9], -22.5% (active); in experiment [10] it was 19.3%; in experiment [11], 9.18% (active); in [12], 4.06% (active). The growth in [13] is 15.5%; in experiment [14], 18.2%; in experiment [15], 8.42% (active); in experiment [16], 10.7%; in [17], 8.61% (active); in experiment [18] it was 10.8%.
As to `COc1cc(/C=C/C(=O)c2ccc(NC(=O)CSc3nnc(-c4ccc(-c5nc6ccc(Cl)cc6[nH]5)cc4)o3)cc2)cc(OC)c1OC`, the growth in experiment [1] is 48.4%; in [2], 108%; in experiment [3], 98%; in experiment [4], 91.3%; in [5], 102%; in [6] it was 99%. Further, the growth in experiment [7] is 88.3%; in experiment [8], 84.1%; in [9], 90.9%; in [10] it was 84.3%; in experiment [11], 106%; in experiment [12] it was 85.6%. The growth in experiment [13] was 24.1%; in experiment [14], 87.4%; in [15], 91.8%; in experiment [16], 90.5%; in experiment [17], 96.3%; in [18], 80.6%.
For `C#CCn1cccc1CNc1ccc(OC)cc1`, the growth in experiment [1] is -36.1% (active); in experiment [2] it was -58.8% (active); in experiment [3], -28% (active); in experiment [4], -89.5% (active); in [5], -63.8% (active); in experiment [6], -63.5% (active). Besides, the growth in experiment [7] is -68.5% (active); in [8], -84.7% (active); in experiment [9] it was -40% (active); in experiment [10], -53.1% (active); in experiment [11], -55.7% (active); in experiment [12], -83.7% (active). Moreover, the growth in experiment [13] was -54.5% (active); in experiment [14], -36.2% (active); in experiment [15], -53.8% (active); in experiment [16] it was -68.7% (active); in experiment [17], -89% (active); in experiment [18] it was -72.6% (active).
Consider `CCn1c(SCC(=O)Nc2cccc(C(=O)/C=C/c3ccccc3Cl)c2)nc2ccccc2c1=O`, for which the growth in experiment [1] is 52.2%; in experiment [2] it was 6.75% (active); in [3], 98.9%; in [4], 97.7%; in [5], 86%; in experiment [6], 106%. The growth in experiment [7] is 65.7%; in experiment [8], 69.1%; in experiment [9], 92.2%; in experiment [10], 93.4%; in experiment [11], 81.3%; in [12], 105%. The growth in [13] is 98.6%; in experiment [14], 72.8%; in [15] it was 17.1%; in [16], -26.3% (active); in experiment [17], 91%; in experiment [18], 85.3%.
Take `CS(=O)(=O)Nc1cc(-c2ccc3ncc(C#N)c(NCc4ccccc4F)c3c2)cnc1Cl`: the growth in experiment [1] is 3.57% (active); in experiment [2], -22% (active); in experiment [3] it was 7.93% (active); in [4], 16.8%; in [5], 12.6%; in experiment [6], -13.7% (active). The growth was -29.1% (active) in experiment [7]; 3.41% (active) in experiment [8]; -22% (active) in experiment [9]; 25% in [10]; 3.78% (active) in [11]; -8.8% (active) in experiment [12]. In addition, the growth in experiment [13] was 6.84% (active); in experiment [14], 8.38% (active); in [15], 4.76% (active); in experiment [16], 4.1% (active); in [17] it was -1.68% (active); in experiment [18] it was 11.5%.
